Screening data as filed in PubChem.
Shown are actives, neighbours in structure and some others; about 18% of the full set was active somewhere.
HepG2 tox: qHTS for Inhibitors of TGF-b: Cytotox Counterscreen; AID 588856, 2011; 0.76% of 410,000 active; Potency, µM (titrated, usually from 46.1 µM), usual class: cytotoxic; HepG2 CAGA-GFP viability, ATP luminescence, 18 h
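HepG2 CAGA-GFP cells (1000/well, DMEM with 1% FBS) received compound, then TGF-beta at 500 pg/mL final, and were incubated 18 hours at 37 degrees C. Viability was read by CellTiter-Glo luminescence. Media-only wells were set as complete cell-killing and DMSO as no toxicity.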
IL1B secr inh: qHTS for Inhibitors of Inflammasome Signaling: IL-1-beta AlphaLISA Primary Screen; THP-1 LPS/ATP IL-1B secretion, AlphaLISA, 16 h; active compounds read low; activity change, % at 57.5 µM; 4.7% of 360,000 active; in the data active means activity change below about -50%; inconclusive means mostly about -30% to -49%
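Secreted IL-1B measured by AlphaLISA bead assay after 16 h compound exposure of THP-1 cells; compounds (final up to 57.5 uM) added 1 h before LPS (250 ng/mL) and ATP (1.25 mM) stimulation; lower signal means less secretion.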
TDP1 cell CPT: qHTS for Inhibitors of human tyrosyl-DNA phosphodiesterase 1 (TDP1): qHTS in cells in presence of CPT; chicken DT40 Tdp1-/-;hTDP1 cells + 20 nM CPT, ATP luminescence, 48 h; Potency, µM (doses to about 46.2 µM), hits mostly inhibitors; 12% of 420,000 active; AID 686979, 2013; further: nearly all actives have a fitted effect of over 55% in size
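Chicken DT40 Tdp1-/- cells complemented with human TDP1, 400 cells/well, exposed to compounds plus 20 nM camptothecin for at least 48 h at 37 C; viability read as ATP content by CellTiter-Glo luminescence.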
TDP1 block: qHTS Assay for Inhibitors of Tyrosyl-DNA Phosphodiesterase (TDP1). Potency, µM (highest dose often 130 µM), actives largely listed as inhibitors. Tyrosyl-DNA phosphodiesterase 1 (Homo sapiens), Q9NUW8. 0.28% of 350,000 active. recombinant TDP1, AlphaScreen DNA substrate cleavage; further: nearly all actives have a fitted effect of over 40% in size
Target sequence (Q9NUW8 whole entry, looked up): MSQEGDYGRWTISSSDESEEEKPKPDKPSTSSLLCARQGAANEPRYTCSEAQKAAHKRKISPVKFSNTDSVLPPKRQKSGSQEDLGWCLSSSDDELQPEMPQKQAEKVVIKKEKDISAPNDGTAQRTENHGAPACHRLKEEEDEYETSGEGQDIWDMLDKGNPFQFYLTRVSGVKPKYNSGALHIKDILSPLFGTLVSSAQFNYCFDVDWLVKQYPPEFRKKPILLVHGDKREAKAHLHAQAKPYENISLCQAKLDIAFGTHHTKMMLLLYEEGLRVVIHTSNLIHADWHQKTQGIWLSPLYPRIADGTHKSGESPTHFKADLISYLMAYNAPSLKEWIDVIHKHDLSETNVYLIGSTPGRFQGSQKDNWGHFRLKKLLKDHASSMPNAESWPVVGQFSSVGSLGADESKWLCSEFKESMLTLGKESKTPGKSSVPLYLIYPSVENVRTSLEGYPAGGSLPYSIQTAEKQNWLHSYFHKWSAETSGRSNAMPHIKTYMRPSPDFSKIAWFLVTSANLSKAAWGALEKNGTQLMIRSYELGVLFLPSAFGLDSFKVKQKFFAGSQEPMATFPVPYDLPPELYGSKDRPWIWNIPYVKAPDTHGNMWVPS
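Compounds were preincubated with Tdp1 (1 nM final) for 15 min at room temperature before substrate (15 nM final) started a 5 min reaction; beads (10 ug/ml final) were then added for 10 min before AlphaScreen detection.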
TDP1 cell noCPT: qHTS for Inhibitors of human tyrosyl-DNA phosphodiesterase 1 (TDP1): qHTS in cells in absence of CPT; DT40 Tdp1-/- hTDP1 cells, no CPT, ATP luminescence, 48 h; Potency, µM (doses to about 46.2 µM), hits mostly inhibitors; 15% of 420,000 active; further: nearly all actives have a fitted effect of over 55% in size
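Chicken DT40 Tdp1-/- cells stably complemented with human TDP1 were seeded at 400 cells/well with DMSO in place of 20 nM camptothecin. After compound pinning, cells grew at least 48 hr at 37 °C; viability read by CellTiter-Glo luminescence.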
TGFb SMAD3 inh: qHTS for Inhibitors of TGF-b | HepG2 CAGA-GFP TGF-b/SMAD3 reporter, GFP fluorescence, 18 h; TGF-beta stimulated, 500 pg/mL final | Potency, µM (titrated, usually from 46.1 µM), hits mostly inhibitors | 1.2% of 410,000 active | AID 588855, 2011; further: nearly all actives have a fitted effect of over 65% in size
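Read-out: total well GFP (ex488/em500-530) summed from mean per-cell fluorescence. Cells: HEPG2 CAGA-GFP, 1% FBS DMEM, 18 h at 37 degrees C with 500 pg/mL final TGF-beta. Unstimulated wells served as the full-inhibition control; stimulated DMSO wells = 0%.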
Numbers stand for hits; - = inactive; ? = inconclusive; . = not tested or not shown; [ ] = remark or other dose. Unless noted, the call rests on the fitted dose curve; in most records, active means well fitted curve in the direction sought with a large enough effect; inconclusive means small, poorly fitted or top-dose-only effect, or another doubt; inactive means no such curve, though single readings can be large; an effect the other way counts as inactive or inconclusive.

SMILES	HepG2 tox	IL1B secr inh	TDP1 cell CPT	TDP1 block	TDP1 cell noCPT	TGFb SMAD3 inh
COc1ccc(NC(=O)c2ccc(NC(=O)CSc3nc(N)cc(=O)[nH]3)cc2)cc1	-	-	?	-	?	-
COc1ccc(NC(=S)N2CCC(C(=O)c3ccc(OC)cc3)CC2)cc1	-	-	?	-	16.4µM	-
O=C1/C(=C/c2ccccc2)Oc2ccccc21	.	.	.	-[21 µM]	.	.
COc1cc2ccc(=O)oc2c(OC)c1OC	.	.	-	-	-	.
COc1ccc(-c2onc(C)c2C)cc1S(=O)(=O)N(C)Cc1ccccc1	-	.	21µM	-	23µM	?
O=[N+]([O-])c1ccc(CSc2ncnc3ccccc23)cc1	-	-73	?	-	?	-
CC(C)(C)CC(C)(C)N=C1NS(=O)(=O)c2cc([N+](=O)[O-])ccc21	-	-	?	-	14.6µM	-
CCN(C(=O)c1cc(OC)c(OC)c(OC)c1)C1CCCCC1	-	-	?	.	23.1µM	-
O=C(Nc1nc(-c2cccs2)cs1)c1ccc([N+](=O)[O-])o1	11.2µM	-89.8	?	-	20.6µM	?
O=[N+]([O-])c1ccccc1/C=C1\C=Cc2ccccc21	-	.	-	.	-	-
COc1cc(/C=C2/C(=O)NN(c3cccc(F)c3)C2=O)ccc1OC(=O)c1ccco1	-	-	?	-	16µM	?
CCOC(=O)CN(C)Cc1cn[nH]c1-c1ccc2cc(OC)ccc2c1	-	-63.8	16.4µM	-	13µM	-
CC(C)c1ccc(NC(=S)NC2CCN(Cc3ccccc3)CC2)cc1	-	-89	?	-	23µM	?
COC(=O)CCCCC1SCC2NC(=O)NC21O (stereo not given)	-	-113	-	-	-	-
CCN1C(=O)[C@H]2[C@H]3[C@H](O)[C@H](O)C/C(=N/NC(=O)OCc4ccc(OC)cc4)[C@@H]3CC[C@@H]2C1=O	.	.	.	-[21 µM]	.	.
CNC(=S)N/N=C(\C)c1ccc(C(C)(C)C)cc1	-	-	-	-	-	-
O=CC1=C(c2ccccc2)Oc2ccccc2O1	-	-102	?	.	?	?
CCOC(=O)CNC(=O)CSc1nc2cccnc2n1C	-	-	-	-	-	-
O=c1c(Cl)c(N2CCN(c3ccc(F)cc3)CC2)cnn1C12CC3CC(CC(C3)C1)C2	-	-	?	-	?	-
CCN(CCCCN1C(=O)c2ccccc2C1=O)c1ccc2c(c1)C(=O)N(C)C2=O	-	-	?	.	18µM	-
C[C@@]12C(=O)N(CCO)CC(=O)N1[C@H](/C=C/c1ccccc1)[C@@H]1C(=O)N(c3ccccc3)C(=O)[C@@H]12	-	-	-	.	-	-
Cc1cc(C)n2nc(SCC(=O)NC(=O)c3ccccc3Cl)nc2n1	-	-	-	.	-	-
Cc1cccc2cc3c(N)c(C(=O)N4CCc5ccccc54)sc3nc12	-	-	3.7µM	-	2.9µM	-
COc1ccc(-n2c(=O)c3c4c(sc3n(Cc3ccccc3C)c2=O)CCCC4)c(OC)c1	-	.	?	-	?	-
O=C(NCC1CCN(c2ccc(S(=O)(=O)N3CCOCC3)cc2)CC1)c1ccc(Cl)cc1	-	-75.0	14.6µM	-	13µM	-
SMILES	HepG2 tox	IL1B secr inh	TDP1 cell CPT	TDP1 block	TDP1 cell noCPT	TGFb SMAD3 inh
COc1ccc(-c2nn(-c3ccccc3)cc2C=O)cc1[N+](=O)[O-]	-	-84	-	-	-	-
O=C(Nc1cccc(-c2cn3ccccc3n2)c1)c1cc2ccccc2oc1=O	-	-80.3	2.06µM	-	3.66µM	-
COc1ccccc1Nc1ncnc2c1nc1n2CCCCC1	-	.	?	-	?	-
COC(=O)C1(C(=O)OC)Cc2conc2[C@H]1c1ccccc1	.	.	.	-	.	.
COC(=O)c1ccc(C(=O)NC2CCCc3c2cnn3-c2ccc(C)c(C)c2)cc1 (stereo not given)	-	-	1.3µM	-	1µM	?
CCC(=O)N/N=C(\C)CC(=O)Nc1ccc(Cl)cc1	-	-	-	-	-	-
Cc1nc(NC(=O)/C=C/c2ccco2)sc1C	-	-	5.17µM	-	5.8µM	-
COC(=O)[C@@]12C[C@@H](CC(=O)NCc3cccc4ccccc34)C(=O)N(Cc3ccco3)C1=CCC(C)(C)C2	.	-71	21µM	.	?	.
Cc1nn(CC(=O)NC2CC2)c(=O)c2cc3ccccc3n12	-	.	-	-	-	-
O=C(O)c1ccc2c(c1)C(=O)N(c1ccc(Cl)cn1)C2=O	-	-	-	-	-	-
Cc1ccc(-n2c(SCC(=O)N3CCOCC3)nc(O)c(Cc3ccccc3)c2=O)cc1	-	-	-	-	-	-
CCCCOc1ccc(C2c3c(oc4ccc(C)cc4c3=O)C(=O)N2CCCN(C)C)cc1OCC (stereo not given)	-	.	-	-	-	-
Cc1oc2ccc(O)c(CN3CCN(Cc4ccccc4)CC3)c2c1C(=O)Nc1ccccc1	-	.	23.1µM	-	?	?
N#Cc1ccccc1S(=O)(=O)Nc1ccc2c(c1)OCCO2	-	-	-	-	-	-
Cc1ccc(NC(=O)N2CCN(c3nnc(C)c4c(C)n(-c5ccccc5)nc34)CC2)cc1Cl	-	.	-	-	-	-
O=C(CNc1cccc(S(=O)(=O)N2CCCC2)c1)Nc1ccc(C(F)(F)F)cc1	-	?	16.4µM	-	14.6µM	-
O=C1c2ccccc2NC(c2ccco2)N1O (stereo not given)	-	-	?	-	-	-
CCOc1ccccc1C(=O)N1CCN(C(c2ccccc2)c2ccccc2)CC1	-	-83.3	?	-	?	-
Cc1noc2ncnc(N3CCCC(C(=O)Nc4cccc(C(F)(F)F)c4)C3)c12 (stereo not given)	-	.	15µM	-	18µM	?
Nc1scc2c(C(=O)N/N=C/c3ccc(Cl)cc3)nn(-c3ccccc3)c(=O)c12	-	-	8.2µM	.	7.3µM	-
C/C=C/Cn1c(SCc2ccccc2)nc2c1c(=O)[nH]c(=O)n2C	-	-	21µM	-	?	-
O=S1(=O)c2c(F)cccc2O[C@@H](COCc2ccccc2)CN1CCc1ccc(F)cc1	-	-	?	.	?	?
C#Cc1ccc([C@@H]2C=C(C(=O)NCc3nc4ccccc4[nH]3)O[C@H](OCC)[C@H]2CCCO)cc1	-	-	?	-	?	-
